From PubChem BioAssay (NCATS) come the findings set out here.

Results filed as inconclusive are left out. Activity calls are given as the source filed them. Unless noted, the call rests on the fitted dose curve.

Assay [1] in a line: qHTS assay for small molecule agonists of retinoid X receptor alpha signaling (AID 588544).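 On activation: 0% = DMSO basal wells and 100% = reference agonist.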 Conditions: HEK293T RXRa-UAS-bla, beta-lactamase reporter, 18 h; 530 nm emission. In general terms: qHTS replaces the single test concentration by a dilution series.
The target in assay [2] is Retinoic acid receptor RXR-alpha (Homo sapiens) (UniProt P19793). Described as above. To be noted: HEK293T RXRa-UAS-bla, beta-lactamase reporter, 18 h; series mostly up to 76.7 µM.
Retinoic acid receptor RXR-alpha (Homo sapiens), sequence (P19793 whole entry, looked up): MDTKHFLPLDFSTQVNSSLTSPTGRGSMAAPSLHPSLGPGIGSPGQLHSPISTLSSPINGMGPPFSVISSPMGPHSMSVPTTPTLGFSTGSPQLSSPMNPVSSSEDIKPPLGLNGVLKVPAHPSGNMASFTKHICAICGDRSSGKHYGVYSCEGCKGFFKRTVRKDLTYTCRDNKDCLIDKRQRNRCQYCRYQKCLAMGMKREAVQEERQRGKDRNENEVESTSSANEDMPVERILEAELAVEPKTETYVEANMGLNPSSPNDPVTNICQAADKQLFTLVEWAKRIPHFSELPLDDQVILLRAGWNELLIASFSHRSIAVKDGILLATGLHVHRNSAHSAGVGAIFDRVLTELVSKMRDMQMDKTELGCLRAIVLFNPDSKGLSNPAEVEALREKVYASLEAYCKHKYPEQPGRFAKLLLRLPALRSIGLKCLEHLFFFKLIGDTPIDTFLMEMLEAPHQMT
Assay [3] deals with Thyroid hormone receptor beta (Homo sapiens) (UniProt P10828). Description: qHTS assay for small molecule agonists of thyroid hormone receptor beta signaling (AID 588545).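 Further: 0% = DMSO only and 100% = 10 nM T3.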 To be noted: TR-UAS-bla GripTite HEK 293, beta-lactamase ratio, agonist mode, 18 h, percent of T3 response, DMSO as zero; series mostly up to 76.7 µM. In short, it runs like this:
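Efficacy and EC50 values derive from Hill fits of qHTS titration data, normalized to 10 nM T3 and DMSO-only wells. HEK 293 reporter cells were stimulated for 18 hrs at 37 C, with beta-lactamase activity measured by CCF4 fluorescence.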

Assay [4] can be described thus: qHTS assay for small molecule antagonists of retinoid X receptor alpha signaling (AID 588546; active means well fitted inhibition curve with a large enough effect in the signal ratio, with a control signal flat, not every such curve was filed as active; the % refers to the signal ratio;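 further: cells stimulated with 9-cis-retinoic acid as agonist; on the % scale 0 is the no-effect control and ±100 the full control effect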). To be noted: HEK293T RXRa-UAS-bla, beta-lactamase ratio, antagonist mode; measured here: W530 green channel, cytotoxicity proxy. The essentials: (§1)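 Beta-lactamase reporter inhibition, read as CCF4 fluorescence ratio (ex 405, em 460/530 nm) after 2 h at RT. HEK293T UAS-bla cells, 2500/well, were stimulated with 9-cis-RA at 500 or 100 nM final alongside test compound for 18 h at 37 C.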

In assay [5] the target is Thyroid hormone receptor beta (Homo sapiens) (UniProt P10828). Description: qHTS assay for small molecule antagonists of thyroid hormone receptor beta signaling (AID 588547; active means well fitted inhibition curve with a large enough effect in the signal ratio, with a control signal flat, not every such curve was filed as active; the % refers to the signal ratio;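 further: cells stimulated with 0.4 nM T3 agonist during compound exposure; on the % scale 0 is the no-effect control and ±100 the full control effect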). To be noted: TR-UAS-bla HEK293, beta-lactamase ratio, antagonist mode, 18 h. The essentials: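 Inhibition of T3-driven (0.4nM final) beta-lactamase reporter activity was measured over 0.59 nM to 92 uM compound after 18 h at 37 C. The cells were GripTite HEK293 TR-UAS-bla in charcoal/dextran-stripped serum, with CCF4 ratio read-out and IC50 from Hill fits.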
Thyroid hormone receptor beta (Homo sapiens), sequence (P10828 whole entry, looked up): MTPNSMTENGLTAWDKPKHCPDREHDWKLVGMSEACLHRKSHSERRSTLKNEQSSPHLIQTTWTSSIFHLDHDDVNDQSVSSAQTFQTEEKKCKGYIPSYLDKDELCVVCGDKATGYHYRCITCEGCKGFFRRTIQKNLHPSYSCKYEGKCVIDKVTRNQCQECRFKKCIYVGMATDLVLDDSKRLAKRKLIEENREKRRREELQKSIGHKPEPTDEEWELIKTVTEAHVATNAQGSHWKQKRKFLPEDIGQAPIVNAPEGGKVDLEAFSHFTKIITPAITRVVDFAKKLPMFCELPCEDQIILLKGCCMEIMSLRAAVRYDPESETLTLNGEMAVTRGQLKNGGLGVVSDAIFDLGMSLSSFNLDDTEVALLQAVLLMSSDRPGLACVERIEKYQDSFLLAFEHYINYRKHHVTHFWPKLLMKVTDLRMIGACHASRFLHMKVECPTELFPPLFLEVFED

Assay [6] in a line: qHTS assay for small molecule agonists of the antioxidant response element (ARE) signaling pathway (AID 651741; active means well fitted activation curve with a large enough effect in the signal ratio; the % refers to the signal ratio; further: % of control where 0% means no effect). To be noted: HepG2 ARE-bla reporter, beta-lactamase FRET ratio, 16 h; series mostly up to 96 µM. In short, it runs like this:
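Agonist activity is measured as ARE-driven beta-lactamase expression in a stable HepG2 reporter line, using 16 h compound treatment at 37 C and a FRET substrate fluorescence readout after 2 h.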

Assay [7] is described as follows: qHTS assay for small molecule activators of the p53 signaling pathway (AID 651743; active means well fitted activation curve with a large enough effect in the signal ratio, not every such curve was filed as active; the % refers to the signal ratio; further: % of control where 0% means no effect). To be noted: HCT-116 p53RE-bla, beta-lactamase FRET ratio, 16 h; stronger effect = higher value. The essentials: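 A beta-lactamase reporter under p53 response element control, stably carried by HCT-116 cells, reported pathway activation. Test compounds were applied for 16 hours at 37 C, and fluorescence was measured 2 hours after adding the B/G FRET substrate.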

Assay [8] can be described thus: qHTS assay for small molecule activators of the nuclear factor-kappa B (NF-kB) signaling pathway (AID 651749; active means well fitted activation curve with a large enough effect in the signal ratio; the % refers to the signal ratio; further: % of control where 0% means no effect). Conditions: NF-kB-bla ME-180 cells, beta-lactamase FRET ratio, 16 h; stronger effect = higher value. The essentials:
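FRET-based beta-lactamase detection in ME-180 cells reports NF-kB response-element-driven transcription following overnight (16 hr) compound treatment.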

Assay [9] in a line: qHTS assay for small molecule disruptors of the mitochondrial membrane potential - 1 hr assay (AID 651754). Further: on the % scale 0 is the no-effect control and ±100 the full control effect; nearly all actives have a fitted effect of over 35% in size. To be noted: series mostly up to 92.2 µM. The essentials: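 Read-out: dye fluorescence at 490 nm ex/535 nm em (monomers) and 540 nm ex/590 nm em (aggregates) in HepG2 cells. Compound exposure 1 hr at 37C, followed by 30 min dye loading.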
Assay [10] in a line: qHTS assay for small molecule disruptors of the mitochondrial membrane potential - 5 hr assay (AID 651755). Further: on the % scale 0 is the no-effect control and ±100 the full control effect; nearly all actives have a fitted effect of over 40% in size. To be noted: JC-1-type ratio dye; series mostly up to 92.2 µM. In short, it runs like this: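 Membrane-potential dye readout: red aggregate (540 ex/590 em) versus green monomer (490 ex/535 em) fluorescence after 30 min dye loading, following 5 hr compound exposure at 37C of overnight-plated HepG2 cells.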

The target of assay [11] is Tumor necrosis factor (Homo sapiens) (UniProt P01375). Description: qHTS assay to identify small molecules that stimulate Tumor Necrosis Factor-alpha (TNF-alpha) secretion (AID 651757; active means well fitted curve in the direction sought with a large enough effect in the signal ratio; the % refers to the signal ratio; further: 0% is about no effect). To be noted: Human cells, HTRF 665/615 ratio; series mostly up to 92.2 µM. In short, it runs like this:
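THP-1 cells, 3000/well; compound 17 hrs, 37 C; add cryptate/XL665 anti-TNF-alpha antibody pair; 3 hr RT; TR-FRET (HTRF) read of secreted TNF-alpha. Quantitative HTS format.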

The nature of assay [12]: qHTS assay to identify small molecules that stimulate interleukin-8 (IL-8) secretion (AID 651758; active means well fitted activation curve with a large enough effect in the signal ratio; the % refers to the signal ratio; further: 0% is about no effect). Conditions: HTRF ratio (665/615); series mostly up to 92.2 µM. In short, it runs like this: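 Secreted IL-8 measured homogeneously by TR-FRET (two labelled anti-IL-8 antibodies, 1-3 h at room temperature) after a 16 h, 37 C compound treatment of THP-1 cells at 2000 cells/well.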

The target in assay [13] is Peroxisome proliferator-activated receptor alpha (Homo sapiens) (UniProt Q07869). The assay is described as follows: qHTS assay for small molecule agonists of the peroxisome proliferator-activated receptor alpha (PPARalpha) signaling pathway (AID 651778; active means well fitted curve in the direction sought with a large enough effect; an effect the other way counts as inactive or inconclusive; further: % of control where 0% means no effect). Conditions: PathHunter PPARalpha complementation, chemiluminescence, 6 h; stronger effect = higher value. In short, it runs like this:
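Chemiluminescence from complemented enzyme reported PPARalpha activation in cells after 6 hr of compound treatment at 37 C. The detection reagent was incubated for 60 min at room temperature, and compounds were scored as agonists.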

Assay [14] concerns the target Nuclear receptor ROR-gamma (Homo sapiens) (UniProt P51449). Description: qHTS assay for small molecule antagonists of the retinoid-related orphan receptor gamma (ROR-gamma) signaling pathway (AID 651802; active means well fitted curve in the direction sought with a large enough effect; an effect the other way counts as inactive or inconclusive;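 further: CHO cells with doxycycline-induced ROR-gamma expression; luciferase reporter luminescence driven by ROR response element; on the % scale 0 is the no-effect control and ±100 the full control effect; nearly all actives have a fitted effect of over 60% in size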). To be noted: ROR-gamma antagonist cell reporter assay; series mostly up to 92.2 µM. The essentials:
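Luciferase read-out: ONE-Glo luminescence after 30 min at room temperature, following 16hr doxycycline induction at 37C, 5% CO2 of CHO cells with TET-inducible ROR and RORE-LUC reporter; decreased luminescence = reduced reporter activity.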

A short description of assay [15]: qHTS assay for small molecule agonists of the antioxidant response element (ARE) signaling pathway measured by Nrf2-dependant transcriptional activity (AID 720636; active means well fitted curve in the direction sought with a large enough effect in the repeat runs; an effect the other way counts as inactive or inconclusive;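 further: HepG2 cells with an ARE-driven luciferase reporter; % of control where 0% means no effect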). To be noted: ARE-luc HepG2, Nrf2 luciferase reporter, 16 h; series mostly up to 92.4 µM. In short, it runs like this: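 HepG2 ARE-luc reporter line, 1% dialyzed FBS; 6 hr attachment at 37 C, compound pinned in, 16 hr at 37 C/5% CO2; ONE-Glo, 30 min RT, luminescence read.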

Assay [16] can be described thus: qHTS assay for small molecule antagonists of the retinoid-related orphan receptor gamma (ROR-gamma) signaling pathway - cell viability counter screen (AID 720652; active means well fitted curve in the direction sought with a large enough effect in the repeat runs; an effect the other way counts as inactive or inconclusive;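 further: CHO reporter cells with doxycycline-induced ROR-gamma expression; compound exposure lasted 16 hr before ATP read; on the % scale 0 is the no-effect control and ±100 the full control effect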). To be noted: RORgamma reporter cell line viability counter screen; series mostly up to 92.2 µM. The essentials:
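CHO RORE-LUC/TET-ROR line, 1,000 cells/well, 37 C 5% CO2 5 hr; cpd or DMSO + doxycycline induction, 16 hr. CellTiter-Glo, 30 min RT, luminescence = ATP content.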

A short description of assay [17]: qHTS assay for small molecule agonists of the antioxidant response element (ARE) signaling pathway measured by Nrf2-dependant transcriptional activity - cell viability counter screen (AID 720653; active means well fitted curve in the direction sought with a large enough effect in the repeat runs; an effect the other way counts as inactive or inconclusive; further: on the % scale 0 is the no-effect control and ±100 the full control effect). Conditions: ARE-bla HepG2 viability, CellTiter-Glo ATP luminescence, 16 h; stronger effect = lower value. The essentials:
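Cytotoxicity counter screen: intracellular ATP quantified by CellTiter-Glo luminescence in the same ARE-bla HepG2 plates, after 16 h compound exposure and a 2 h beta-lactamase substrate step.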

For assay [18], the target named is Retinoic acid receptor RXR-alpha (Homo sapiens) (UniProt P19793). Description: qHTS assay for small molecule antagonists of retinoid X receptor alpha signaling (AID 588546).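 Further: cells stimulated with 9-cis-retinoic acid as agonist; on the % scale 0 is the no-effect control and ±100 the full control effect.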 To be noted: HEK293T RXRa-UAS-bla, beta-lactamase ratio, antagonist mode. The essentials: as §1
For assay [19], the target named is Voltage-gated inwardly rectifying potassium channel KCNH2 (Homo sapiens) (UniProt Q12809). Description: qHTS Assay for Small Molecule Inhibitors of the Human hERG Channel Activity (AID 588834; active means well fitted curve in the direction sought with a large enough effect; an effect the other way counts as inactive or inconclusive;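 further: top concentration of the series differs between compounds; on the % scale 0 is the no-effect control and ±100 the full control effect; lower thallium flux fluorescence means stronger hERG block; nearly all actives have a fitted effect of over 50% in size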). Conditions: U2OS BacMam hERG, FluxOR thallium flux fluorescence; series mostly up to 92.2 µM. In short, it runs like this:
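Thallium serves as surrogate for K+ influx through BacMam-delivered hERG in U2OS cells. Compounds are added for about 10 minutes after dye loading; stimulation buffer then starts flux, monitored kinetically on FDSS.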

Assay [20] can be described thus: qHTS assay for environmental chemicals that activate the Aryl hydrocarbon Receptor (AhR) signaling pathway (AID 651777; active means well fitted curve in the direction sought with a large enough effect; an effect the other way counts as inactive or inconclusive; further: % of control where 0% means no effect; nearly all actives have a fitted effect of over 15% in size). To be noted: 1A2-DRE human hepatoma cells, luciferase, 24 h; activation: stronger effect = higher value. The essentials: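 Luminescence read-out: One-Glo added for 30 min at RT after 24 hr compound treatment (37 C, 5% CO2) of human hepatoma cells expressing a DRE/CYP1A2 promoter–luciferase reporter; increased signal indicates AhR activation.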

Peroxisome proliferator-activated receptor alpha (Homo sapiens), sequence (Q07869 whole entry, looked up): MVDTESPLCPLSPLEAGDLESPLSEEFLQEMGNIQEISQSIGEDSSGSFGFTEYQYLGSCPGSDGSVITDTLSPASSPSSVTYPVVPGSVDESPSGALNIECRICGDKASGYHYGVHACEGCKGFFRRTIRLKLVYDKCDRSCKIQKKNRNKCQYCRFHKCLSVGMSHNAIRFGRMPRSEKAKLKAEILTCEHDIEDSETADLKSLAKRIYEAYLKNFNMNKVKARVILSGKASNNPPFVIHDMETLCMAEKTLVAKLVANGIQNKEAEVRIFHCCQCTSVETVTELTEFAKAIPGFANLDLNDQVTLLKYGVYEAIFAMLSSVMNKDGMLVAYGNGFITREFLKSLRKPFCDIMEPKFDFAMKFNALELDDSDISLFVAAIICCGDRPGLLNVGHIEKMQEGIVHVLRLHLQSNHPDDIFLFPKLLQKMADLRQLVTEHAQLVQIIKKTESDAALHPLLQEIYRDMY
Nuclear receptor ROR-gamma (Homo sapiens), sequence (P51449 whole entry, looked up): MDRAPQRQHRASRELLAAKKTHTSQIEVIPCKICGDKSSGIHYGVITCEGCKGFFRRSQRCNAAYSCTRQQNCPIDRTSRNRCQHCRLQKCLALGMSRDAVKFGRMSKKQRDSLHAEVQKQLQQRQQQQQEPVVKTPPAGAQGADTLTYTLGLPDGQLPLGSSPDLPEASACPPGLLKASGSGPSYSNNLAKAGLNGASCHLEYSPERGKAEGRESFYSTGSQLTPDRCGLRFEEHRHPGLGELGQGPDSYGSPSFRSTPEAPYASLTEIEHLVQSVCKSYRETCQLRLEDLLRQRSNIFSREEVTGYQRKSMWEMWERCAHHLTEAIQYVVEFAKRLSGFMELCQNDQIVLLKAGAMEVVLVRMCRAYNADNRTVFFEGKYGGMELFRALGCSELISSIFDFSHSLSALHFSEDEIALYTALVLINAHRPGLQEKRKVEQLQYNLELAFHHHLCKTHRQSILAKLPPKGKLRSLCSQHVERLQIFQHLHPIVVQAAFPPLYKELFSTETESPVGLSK
Tumor necrosis factor (Homo sapiens), sequence (P01375 whole entry, looked up): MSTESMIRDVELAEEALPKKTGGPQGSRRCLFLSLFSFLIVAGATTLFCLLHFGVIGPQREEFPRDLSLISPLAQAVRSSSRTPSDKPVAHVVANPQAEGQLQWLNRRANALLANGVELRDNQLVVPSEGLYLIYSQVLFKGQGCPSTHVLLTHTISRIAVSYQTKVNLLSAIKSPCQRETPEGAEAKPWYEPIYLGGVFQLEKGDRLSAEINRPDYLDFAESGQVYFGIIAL
Voltage-gated inwardly rectifying potassium channel KCNH2 (Homo sapiens), sequence (Q12809 whole entry, looked up): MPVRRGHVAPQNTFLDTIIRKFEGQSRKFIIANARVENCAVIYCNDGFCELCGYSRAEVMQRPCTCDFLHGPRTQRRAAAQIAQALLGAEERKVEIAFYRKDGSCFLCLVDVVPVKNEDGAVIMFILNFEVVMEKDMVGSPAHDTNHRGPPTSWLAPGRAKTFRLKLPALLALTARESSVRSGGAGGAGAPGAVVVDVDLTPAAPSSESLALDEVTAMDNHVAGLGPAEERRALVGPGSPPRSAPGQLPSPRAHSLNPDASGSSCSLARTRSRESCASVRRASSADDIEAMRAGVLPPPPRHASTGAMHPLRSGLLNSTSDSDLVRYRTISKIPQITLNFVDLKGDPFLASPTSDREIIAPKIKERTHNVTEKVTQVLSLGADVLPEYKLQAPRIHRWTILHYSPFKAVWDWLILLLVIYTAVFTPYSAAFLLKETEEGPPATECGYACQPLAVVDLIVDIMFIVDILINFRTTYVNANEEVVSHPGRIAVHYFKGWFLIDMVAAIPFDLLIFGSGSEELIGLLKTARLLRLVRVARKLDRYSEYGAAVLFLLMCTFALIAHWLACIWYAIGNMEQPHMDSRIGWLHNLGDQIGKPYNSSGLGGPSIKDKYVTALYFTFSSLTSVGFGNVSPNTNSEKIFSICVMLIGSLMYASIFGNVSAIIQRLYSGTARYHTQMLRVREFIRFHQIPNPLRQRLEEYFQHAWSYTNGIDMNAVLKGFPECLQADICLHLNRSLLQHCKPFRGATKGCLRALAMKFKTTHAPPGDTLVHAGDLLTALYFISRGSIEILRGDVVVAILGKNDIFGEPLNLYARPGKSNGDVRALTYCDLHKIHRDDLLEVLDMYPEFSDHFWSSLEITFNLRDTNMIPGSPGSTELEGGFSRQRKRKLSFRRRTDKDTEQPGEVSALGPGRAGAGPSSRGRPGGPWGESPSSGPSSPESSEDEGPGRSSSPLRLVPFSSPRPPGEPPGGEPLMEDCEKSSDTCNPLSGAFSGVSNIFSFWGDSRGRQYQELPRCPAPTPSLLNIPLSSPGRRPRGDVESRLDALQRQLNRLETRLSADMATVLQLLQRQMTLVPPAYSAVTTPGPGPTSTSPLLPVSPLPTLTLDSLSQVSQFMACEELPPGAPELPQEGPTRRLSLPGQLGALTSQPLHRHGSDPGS

Take `c1ccc2c(c1)Oc1ccccc1S2`: the max response in assay [1] was -9.36%; in assay [4], -7.12%; in assay [13], -0.0488% (inactive); in assay [17], 6.9% (inactive). The call in assay [2], in assay [3] and in assay [15] was inactive. Further, the activity change % (negative = inhibition) in assay [5] is -3.93% (inactive). The Potency result in [6], in assay [9], in assay [10], in assay [11], in assay [12] and in assay [14] was “inactive” in each case. Moreover, the Potency result in [16] is “inactive”. Moreover, the activation in assay [7] is 0.189% (inactive); in assay [8], -0.203% (inactive).
Regarding `Cc1ccc(C)cc1`, the max response is 4.64% in assay [1]; -6.14% in assay [4]; 34.4% (inactive) in [18]; -4.74% (inactive) in assay [13]; -7.71% (inactive) in assay [17]. Besides, the compound was classed as inactive in [2] and in [15]. In addition, the activity change % (negative = inhibition) in assay [5] was 2.43% (inactive). Moreover, the Potency entry in [19], in assay [6], in assay [9], in assay [10], in assay [11] and in [12] was “inactive” each time. The Potency result in assay [14] and in assay [16] was “inactive” in each case. Further, the activation in assay [7] is -3.21% (inactive); in [20], 0.01% (inactive).
With `CCCCOCCOCCOCCCC`, the max response was -13.3% in [1], -5.07% (inactive) in assay [13] and 10.5% (inactive) in assay [17]. Also, the call in [2], in [3] and in [15] was inactive. For the same compound, the activity change % (negative = inhibition) in assay [5] was 3.11% (inactive). Also, the Potency result in assay [19], in assay [9], in assay [10], in assay [11], in [14] and in assay [16] was “inactive” each time. The activation in [7] is -0.253% (inactive); in assay [8], 0.513% (inactive); in assay [20], -0.359% (inactive).
For the compound `CC/C(C)=N/O`, the values for the max response in assay [1], in [13] and in assay [17] were -14.2%, 1.72% (inactive) and -8.91% (inactive), respectively. The call in assay [2], in [3] and in [15] was inactive. Besides, the activity change % (negative = inhibition) in [5] is 13.4% (inactive). Moreover, the Potency result in assay [19], in assay [9], in [10], in assay [11], in [12] and in assay [14] was “inactive” in each case. Also, the Potency result in [16] is “inactive”. Also, the activation in [7] was -0.712% (inactive).
